In PubChem BioAssay:
Records with an inconclusive call do not appear. Calls of active or inactive are those of the source. Cut-off read from the data, not from the text of the source, unless noted: active = inhibition above about 80%; inactive = the rest.

Experiments:
[1] = viability loss in pontine glioma line – cell-based, SU-DIPG-XVII, MIPE5.0, CellTiter-Glo, qHTS, dose response (AID 1347060; cut-off not given, nearly all actives have AC50 up to about 26 µM;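 for AC50: cells exposed to compound for 48 hours before viability readout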); conditions: CellTiter-Glo ATP luminescence
[2] = viability loss in pontine glioma line – cell-based, SU-DIPG-XIII, MIPE5.0, CellTiter-Glo, qHTS, dose response (AID 1347064; cut-off not given, nearly all actives have AC50 up to about 23 µM;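 for AC50: cells exposed to compound for 48 hours before the viability read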); conditions: CellTiter-Glo ATP luminescence
[3] = growth inhibition of DIPG cells – cell-based, MIPE5.0 library, qHTS (AID 1347068; cut-off not given, nearly all actives have IC50 up to about 30 µM); conditions: SU-DIPG-XXV viability
[4] = viability loss in pontine glioma line – cell-based, SU-DIPG-XXV, MIPE5.0, CellTiter-Glo, qHTS, dose response (AID 1347065; cut-off not given, nearly all actives have AC50 up to about 26 µM;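 note: cells exposed to compound for 48 hours before ATP readout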); conditions: CellTiter-Glo ATP luminescence
[5] = JHH-DIPG-1 glioma cell viability, MIPE5.0 library, CellTiter-Glo luminescence, qHTS (AID 1347067; cut-off not given, nearly all actives have AC50 up to about 26 µM;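 note: cells exposed to compound for 48 hours before readout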); conditions: JHH-DIPG-1 glioma viability, CellTiter-Glo ATP luminescence
[6] = growth inhibition, single agent or in combination, cell-based, chromothripsis tumors, cisplatin or BGB combos (AID 1671449); conditions: LFS_MB_P medulloblastoma cells;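 note: cells exposed for 96 hours; 0% = vehicle DMSO and 100% = killing by high DMSO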
[7] = growth inhibition, single agent and combos, cell-based, chromothripsis tumors, cisplatin or BGB combos (AID 1671450); conditions: HDN33 neuroblastoma cells, stronger effect = higher value;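 note: cells exposed to compound for four days; 0% = vehicle DMSO and 100% = cell killing by high DMSO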
[8] = growth inhibition, single agents and combos, ICB984, cell-based, cisplatin or BGB combos, synergistic combos for chromothripsis tumors (AID 1671451; call rule not given here;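 note: cells exposed for 96 hours before readout; 0% = vehicle DMSO and 100% = killing by high DMSO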); conditions: ICB984 medulloblastoma cells, drug combinations, stronger effect = higher value
[9] = growth inhibition, single agents and combos, LFS_MB_1R, cell-based, cisplatin or BGB combos, synergistic combos for chromothripsis tumors (AID 1671452); conditions: LFS_MB_1R medulloblastoma cells, stronger effect = higher value;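 note: cells exposed for 96 hours before readout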
[10] = growth inhibition, single agents and combos, HTB85, cell-based, BGB or cisplatin IC20 combos, synergistic combos for chromothripsis tumors (AID 1671453); conditions: HTB85 osteosarcoma cells, drug combinations, stronger effect = higher value;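 note: cells exposed for 96 hours before readout; 0% = vehicle DMSO and 100% = high DMSO killing control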
[11] = growth inhibition, single agents and combos, CRL2098, cell-based, BGB or cisplatin IC20 combos, synergistic combos for chromothripsis tumors (AID 1671454); conditions: CRL2098 osteosarcoma cells, drug combinations, stronger effect = higher value;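 note: cells exposed for 96 h before readout; 0% = vehicle DMSO and 100% = killing by high DMSO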
[12] = growth inhibition, single agents and combos, HD-MB03, cell-based, BGB or cisplatin IC20 combos, synergistic combos for chromothripsis tumors (AID 1671455; in the data active = inhibition above about 83%;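 note: 0% = vehicle DMSO and 100% = high DMSO as cytotoxic control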); conditions: HD-MB03 medulloblastoma cells, stronger effect = higher value
[13] = growth inhibition, single agents and combos, UWB1.289, cell-based, BGB or cisplatin combos, synergistic combos for chromothripsis tumors (AID 1671456); conditions: UWB1.289 ovarian carcinoma cells, stronger effect = higher value;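 note: cells exposed to compound for four days; 0% = vehicle DMSO and 100% = killing by high DMSO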
[14] = growth inhibition, single agents and combos, LFS_MB_2R, cell-based, cisplatin combos, synergistic combos for chromothripsis tumors (AID 1671457); conditions: LFS_MB_2R medulloblastoma cells, stronger effect = higher value;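 note: cells exposed to compound for four days before readout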
[15] = growth inhibition, MDA-MB-436, cell-based, BGB or cisplatin combos, synergistic combos for chromothripsis tumors (AID 1671458; call rule not given here;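 note: cells exposed for 96 hours; 0% = vehicle DMSO and 100% = killing by high DMSO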); conditions: MDA-MB-436 breast carcinoma growth inhibition, drug combinations, stronger effect = higher value
[16] = UWB1.289_BRCA1 ovarian cancer growth, cell-based, BGB or cisplatin combinations (AID 1671459); conditions: UWB1.289 BRCA1 ovarian carcinoma, drug combinations, stronger effect = higher value
[17] = drug combination toxicity in non-malignant astrocytes – cell-based, BGB or cisplatin IC20 combos, cytotoxicity control for chromothriptic childhood tumor combination screen (AID 1671460); conditions: Human astrocytes, viability inhibition, drug combinations, at 0.5 µM, stronger effect = higher value;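 note: cells exposed to compounds for 96 hours before viability readout; 0% = vehicle and 100% = killing control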
[18] = BT084 cell growth, single and combined drugs, ICGC_MB145, cisplatin and BGB IC40 combos (AID 1671461); conditions: BT084 medulloblastoma cells, drug combinations, stronger effect = higher value;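 note: cells exposed to drugs for 96 hours; 0% = vehicle DMSO and 100% = high DMSO full killing control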
[19] = RCMB18 cell growth, single agent and combined, cisplatin and BGB IC40 combos (AID 1671462); conditions: RCMB18 medulloblastoma cells, stronger effect = higher value;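 note: cells exposed to compound for four days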
[20] = CRL1545 cell growth, single agent and combined, cisplatin and BGB IC20 combos (AID 1671464); conditions: CRL1545 osteosarcoma cells, stronger effect = higher value;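 note: cells exposed to compound for 96 hours before readout; 0% = vehicle DMSO and 100% = high DMSO killing control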
[21] = measured here: combination with BGB IC40, at 0.05 µM
[22] = measured here: with BGB IC20 combination, at 0.5 µM
[23] = measured here: with cisplatin IC20 combination, at 0.5 µM
[24] = measured here: combination with cisplatin, at 0.5 µM
[25] = measured here: combination with cisplatin, at 5 µM

## Nc1n[n+]([O-])c2ccccc2[n+]1[O-]
[1]
  outcome: inactive
[2]
  outcome: inactive
[3]
  outcome: inactive

## CC1=C2[N-][C@H]([C@H](CC(N)=O)[C@@]2(C)CCC(=O)NC[C@@H](C)OP(=O)([O-])O[C@H]2[C@@H](O)[C@@H](n3cnc4cc(C)c(C)cc43)O[C@@H]2CO)[C@]2(C)N=C(C(C)=C3N=C(C=C4N=C1[C@@H](CCC(N)=O)C4(C)C)[C@@H](CCC(N)=O)[C@]3(C)CC(N)=O)[C@@H](CCC(N)=O)[C@]2(C)CC(N)=O.O.[Co+2]
[1]
  outcome: inactive
[4]
  outcome: inactive

## NC(=O)c1nc(F)c[nH]c1=O
[1]
  outcome: inactive
[2]
  outcome: inactive
[5]
  outcome: inactive
[3]
  outcome: inactive
[6]; at 0.5 µM, stronger effect = higher value
  inhibition: -5.96% (inactive)
[6]; measured here: combination with BGB IC20, at 0.005 µM
  inhibition: -6.89%
[6]; measured here: combination with BGB IC40, at 0.005 µM
  inhibition: 86.3%
[6]; [21]
  inhibition: 2.5%
[6]; measured here: combination with cisplatin, at 0.5 µM, stronger effect = higher value
  inhibition: -12.3%
[6]; measured here: combination with cisplatin, at 5 µM, stronger effect = higher value
  inhibition: -15%
[7]; BGB combo, at 5 µM
  inhibition: -13.7%
[7]; at 0.5 µM
  inhibition: 0.69% (inactive)
[7]; cisplatin combo, at 5 µM
  inhibition: -13.9%
[7]; [22]
  inhibition: -3.64%
[7]; [23]
  inhibition: -5.09%
[7]; single agent, at 5 µM
  inhibition: 9.18%
[8]; BGB IC20 combo, at 0.005 µM
  inhibition: -3.29%
[8]; BGB IC40 combo, at 0.005 µM
  inhibition: -2.11%
[8]; BGB IC40 combo, at 0.05 µM
  inhibition: 0.125%
[8]; at 0.5 µM
  inhibition: 0.29% (inactive)
[8]; cisplatin combo, at 0.05 µM
  inhibition: -4.93%
[8]; cisplatin combo, at 0.5 µM
  inhibition: 4.34%
[8]; cisplatin combo, at 5 µM
  inhibition: 4.92%
[8]; measured here: 5 uM single agent, at 5 µM
  inhibition: -8.47%
[9]; at 0.5 µM
  inhibition: 1.01% (inactive)
[9]; [21]
  inhibition: 2.61%
[9]; [24]
  inhibition: -16.3%
[9]; [25]
  inhibition: 16.6%
[10]; at 0.5 µM
  inhibition: 1.18% (inactive)
[10]; measured here: with BGB IC20, at 0.5 µM
  inhibition: -2.45%
[10]; measured here: with BGB IC20, at 5 µM
  inhibition: 5.78%
[10]; measured here: with cisplatin IC20, at 0.5 µM
  inhibition: -2.57%
[10]; measured here: with cisplatin IC20, at 5 µM
  inhibition: 4.67%
[10]; single agent, at 5 µM
  inhibition: 17.5%
[11]; at 0.5 µM
  inhibition: -7.02% (inactive)
[11]; measured here: combination with BGB at IC20, at 0.5 µM
  inhibition: -19%
[11]; measured here: combination with cisplatin at IC20, at 0.5 µM
  inhibition: 9.34%
[12]; at 0.5 µM
  inhibition: 0.58% (inactive)
[12]; measured here: combo with BGB at IC20, at 0.5 µM
  inhibition: 5.69%
[12]; measured here: combo with cisplatin at IC20, at 0.5 µM
  inhibition: -1.93%
[13]; at 0.5 µM
  inhibition: 4.26% (inactive)
[13]; measured here: inhibition with BGB combination, at 0.05 µM
  inhibition: 6.54%
[13]; measured here: inhibition with cisplatin combination, at 0.05 µM
  inhibition: -1.23%
[14]; at 0.5 µM
  inhibition: 1.33% (inactive)
[14]; [24]
  inhibition: 5.37%
[14]; [25]
  inhibition: 9.87%
[15]; at 0.5 µM
  inhibition: -2.87% (inactive)
[15]; measured here: BGB combination, at 0.5 µM
  inhibition: -1.29%
[15]; measured here: BGB combination, at 5 µM
  inhibition: -9.17%
[15]; measured here: cisplatin combination, at 0.5 µM
  inhibition: -10.9%
[15]; measured here: cisplatin combination, at 5 µM
  inhibition: -5.06%
[16]; BGB combination, concentration series, at 5 µM
  inhibition: -6.18%
[16]; at 0.5 µM
  inhibition: 1.49% (inactive)
[16]; cisplatin combination, concentration series, at 5 µM
  inhibition: 2.48%
[17]
  inhibition: -3.48% (inactive)
[17]; measured here: combo with BGB IC20
  inhibition: -7.39%
[17]; measured here: combo with cisplatin IC20
  inhibition: -5.76%
[18]; at 0.5 µM
  inhibition: -1.11% (inactive)
[18]; cisplatin combination, at 0.5 µM
  inhibition: 6.95%
[18]; cisplatin combination, at 5 µM
  inhibition: -101%
[18]; measured here: BGB IC40 combination 0.05 uM, at 0.05 µM
  inhibition: -16.8%
[18]; single agent, at 5 µM
  inhibition: 4.66%
[19]; at 0.5 µM
  inhibition: -6.23% (inactive)
[19]; cisplatin combo, at 5 µM
  inhibition: 8.94%
[19]; measured here: BGB IC40 combination, at 0.05 µM
  inhibition: -10.5%
[19]; [24]
  inhibition: -26.7%
[19]; single agent, at 5 µM
  inhibition: 14.2%
[20]; at 0.5 µM
  inhibition: 13.8% (inactive)
[20]; [22]
  inhibition: 6.76%
[20]; [23]
  inhibition: 16%
[20]; single agent, at 0.05 µM
  inhibition: -15.2%
[20]; single agent, at 5 µM
  inhibition: -29.6%

## COc1ccc2c(c1)[C@]1(C[C@H]1c1ccc3c(/C=C/c4ccc(CN5C[C@@H](C)O[C@@H](C)C5)cc4)n[nH]c3c1)C(=O)N2
[1]
  AC50: 4170 nM (active)
[4]
  AC50: 41.7 nM (active)

## COc1ncc(Nc2ncc(C(C)N3CCN(S(C)(=O)=O)CC3)cc2-c2nc(C)nc(N)n2)cc1F (stereo not drawn)
[1]
  AC50: 934 nM (active)
[4]
  AC50: 235 nM (active)

## Cn1c(=O)c(-c2c(Cl)cccc2Cl)cc2cnc(Nc3cccc(C(=O)O)c3)nc21
[1]
  AC50: 1480 nM (active)
[2]
  AC50: 2350 nM (active)
[3]
  outcome: inactive

## Cc1[nH]nc(C(F)(F)F)c1Cc1sc2c(c1C(=O)N1C[C@](C)(O)CO1)c(=O)n(C)c(=O)n2C(C)C
[1]
  outcome: inactive
[2]
  outcome: inactive
[5]
  outcome: inactive
[3]
  outcome: inactive
